Reference: PubChem BioAssay (NCATS)
Results filed as inconclusive are left out. The source made the active and inactive calls. The call rests on the fitted dose curve; in most records, active means well fitted curve in the direction sought with a large enough effect; inconclusive means small, poorly fitted or top-dose-only effect, or another doubt; inactive means no such curve, though single readings can be large; an effect the other way counts as inactive or inconclusive.

Key:
W2 = test: qHTS profiling for inhibitors of Plasmodium falciparum proliferation (AID 504749); further: nearly all actives have a fitted effect of over 60% in size; further: potency means the concentration at half of the fitted maximal effect; conditions: P. falciparum in erythrocytes, SYBR Green DNA, 72 h; series mostly up to 28.7 µM
Outline: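 In a 72 h erythrocytic culture (37 C, humidified, 5% CO2) at 2.5% hematocrit and 0.3% starting parasitemia, compounds were tested; SYBR Green I in detergent lysis buffer stained parasite DNA overnight.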

CRL-7250 = normal cell line; test: Cytotoxic Profiling of Annotated Libraries Using Quantitative High-Throughput Screening (AID 1296008); conditions: Five cell lines viability, CellTiter-Glo ATP luminescence, 48-72 h; max response: hits give low values; further: nearly all actives have a fitted effect of over 60% in size; further: potency means the concentration at half of the fitted maximal effect; on max response: on the % scale 0 is the no-effect control and ±100 the full control effect
Outline: (§1)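 Cytotoxicity was measured as CellTiter-Glo ATP luminescence, read after 10 min at room temperature. Compound treatment of the cells lasted 48 or 72 hr at 37 degrees Celsius in a qHTS format.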

HEK293 = test: as above; conditions: Five cell lines viability, CellTiter-Glo ATP luminescence, 48-72 h; max response: hits give low values
Outline: as §1

HaCat [1] = test: as above; conditions: Five cell lines viability, CellTiter-Glo ATP luminescence, 48-72 h; max response: hits give low values
Outline: as §1

KB-3-1 = test: as above; conditions: Five cell lines viability, CellTiter-Glo ATP luminescence, 48-72 h; max response: hits give low values
Outline: as §1

NIH3T3 [2] = test: as above; conditions: Five cell lines viability, CellTiter-Glo ATP luminescence, 48-72 h; max response: hits give low values
Outline: as §1

MCC-13 = test: qHTS assay to identify novel small-molecules to repurpose for Merkel cell carcinoma treatment (AID 1296009); conditions: MCC and control cell lines, CellTiter-Glo viability, 72 h; series mostly up to 46 µM; further: nearly all actives have a fitted effect of over 60% in size; further: potency means the concentration at half of the fitted maximal effect
Outline: (§2)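 Cell viability measured by CellTiter-Glo following 72 hr compound treatment at 37 degree celsius, with NPC and MIPE libraries tested in 8- and 11-point concentration series.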

MCC-26 = test: as above; conditions: MCC and control cell lines, CellTiter-Glo viability, 72 h; series mostly up to 46 µM
Outline: as §2

MKL-1 = test: as above; conditions: MCC and control cell lines, CellTiter-Glo viability, 72 h; series mostly up to 46 µM
Outline: as §2

MKL-2 = test: as above; conditions: MCC and control cell lines, CellTiter-Glo viability, 72 h; series mostly up to 46 µM
Outline: as §2

NIH3T3 [3] = test: as above; conditions: MCC and control cell lines, CellTiter-Glo viability, 72 h; at 44.8 µM (top of the series)
Outline: as §2

UISO = test: as above; conditions: MCC and control cell lines, CellTiter-Glo viability, 72 h; series mostly up to 46 µM
Outline: as §2

C33A = test: Primary qHTS to identify gynecologic anti-cancer compounds using libraries of approved drugs and bioactive compounds (AID 1345084); conditions: Gynecologic cancer cell panel viability, ATPlite luminescence, 48 h; series mostly up to 57.5 µM; further: on the % scale 0 is the no-effect control and ±100 the full control effect; nearly all actives have a fitted effect of over 55% in size
Outline: (§3)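 Cells, 1,000 per well, were allowed to settle for 16 h at 37 C before compound addition. Five concentrations were tested for 48 h, and viability was read by ATPlite luminescence after 15 min at room temperature.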

CAOV3 = test: as above; conditions: Gynecologic cancer cell panel viability, ATPlite luminescence, 48 h; series mostly up to 57.5 µM
Outline: as §3

CASKI = test: as above; conditions: Gynecologic cancer cell panel viability, ATPlite luminescence, 48 h; series mostly up to 57.5 µM
Outline: as §3

Es-2 = test: as above; conditions: Gynecologic cancer cell panel viability, ATPlite luminescence, 48 h; series mostly up to 57.5 µM
Outline: as §3

HeLa = test: as above; conditions: Gynecologic cancer cell panel viability, ATPlite luminescence, 48 h; series mostly up to 57.5 µM
Outline: as §3

WaGa = test: qHTS assay to identify novel small-molecules to repurpose for Merkel cell carcinoma treatment (AID 1296009); conditions: MCC and control cell lines, CellTiter-Glo viability, 72 h; series mostly up to 46 µM; further: nearly all actives have a fitted effect of over 60% in size; further: potency means the concentration at half of the fitted maximal effect
Outline: as §2

HEK293T = test: as above; conditions: MCC and control cell lines, CellTiter-Glo viability, 72 h; at 44.8 µM (top of the series) unless noted
Outline: as §2

HACAT [4] = test: as above; conditions: MCC and control cell lines, CellTiter-Glo viability, 72 h; at 44.8 µM (top of the series) unless noted
Outline: as §2

NCc1ccccc1Sc1ccccc1CO
active: Potency (W2) 4.78 µM
inactive: max response (CRL-7250) -5.17% | max response (HEK293) -7.72% | max response (HaCat [1]) -3.87% | max response (KB-3-1) 6.51% | outcome (NIH3T3 [2]) | Potency (MCC-13) | Potency (MCC-26) | Potency (MKL-1) | Potency (MKL-2) | outcome (NIH3T3 [3]) | Potency (UISO) | Potency (C33A) | Potency (CAOV3) | Potency (CASKI) | Potency (Es-2) | Potency (HeLa)

Cc1ccc(-c2ncc(Cl)cc2-c2ccc(S(C)(=O)=O)cc2)cn1
inactive: max response (CRL-7250) -1.19% | max response (HEK293) 4.1% | max response (HaCat [1]) -27.8% | max response (KB-3-1) -5.38% | max response (NIH3T3 [2]) -3.08% | Potency (MCC-13) | Potency (MCC-26) | Potency (MKL-1) | Potency (MKL-2) | Potency (UISO) | Potency (WaGa) | Potency (C33A) | Potency (CAOV3) | Potency (CASKI) | Potency (Es-2) | Potency (HeLa)

CCCCCCCCOc1ccc(C(=O)c2ccccc2)c(O)c1
inactive: Potency (W2) | max response (CRL-7250) -1.36% | max response (HEK293) -1.87% | max response (HaCat [1]) -8.31% | max response (KB-3-1) 1.72% | max response (NIH3T3 [2]) -1.51% | Potency (MCC-13) | Potency (MCC-26) | Potency (MKL-1) | Potency (MKL-2) | Potency (UISO) | Potency (WaGa) | Potency (C33A) | Potency (CAOV3) | Potency (CASKI) | Potency (Es-2) | Potency (HeLa)

COc1ccc(CCN(C)CCCN2CCc3cc(OC)c(OC)cc3CC2=O)cc1OC
inactive: max response (CRL-7250) -0.711% | outcome (HEK293) | max response (HaCat [1]) -7.19% | max response (KB-3-1) -10.8% | max response (NIH3T3 [2]) 3.6% | outcome (HEK293T) | Potency (MCC-13) | Potency (MCC-26) | Potency (MKL-1) | Potency (MKL-2) | Potency (UISO) | Potency (C33A) | Potency (CAOV3) | Potency (CASKI) | Potency (Es-2) | Potency (HeLa)

CCCCN=C(N)N=C(N)N
inactive: Potency (W2) | max response (CRL-7250) 1.78% | outcome (HEK293) | max response (HaCat [1]) 2.62% | max response (KB-3-1) 1.99% | max response (NIH3T3 [2]) -1.41% | outcome (HEK293T) | Potency (MCC-13) | Potency (MCC-26) | Potency (MKL-1) | Potency (MKL-2) | Potency (UISO) | Potency (C33A) | Potency (CASKI) | Potency (Es-2) | Potency (HeLa)

Cc1cc(NS(=O)(=O)c2ccc(N)cc2)nc(C)n1
inactive: Potency (W2) | max response (CRL-7250) -3.14% | max response (HEK293) -0.689% | outcome (HaCat [1]) | max response (KB-3-1) 15.3% | max response (NIH3T3 [2]) 4.17% | outcome (HACAT [4]) | Potency (MCC-13) | Potency (MCC-26) | Potency (MKL-1) | Potency (MKL-2) | Potency (WaGa) | Potency (C33A) | Potency (CAOV3) | Potency (CASKI) | Potency (Es-2) | Potency (HeLa)

CCCCc1cc2ccccc2c(OCCN(C)C)n1
active: Potency (HEK293) 18.8 µM | Potency (WaGa) 21.1 µM
inactive: max response (CRL-7250) -9.77% | outcome (HaCat [1]) | max response (KB-3-1) -3.23% | max response (NIH3T3 [2]) -15.9% | outcome (HACAT [4]) | Potency (MCC-13) | Potency (MCC-26) | Potency (MKL-1) | Potency (C33A) | Potency (CAOV3) | Potency (Es-2) | Potency (HeLa)

NCCNC(=O)c1ccc(Cl)cn1
inactive: Potency (W2) | outcome (CRL-7250) | max response (HEK293) -1.7% | outcome (HaCat [1]) | max response (KB-3-1) -16.4% | max response (NIH3T3 [2]) 2.21% | outcome (HACAT [4]) | Potency (MCC-13) | Potency (MCC-26) | Potency (MKL-1) | Potency (UISO) | Potency (WaGa) | Potency (C33A) | Potency (CASKI) | Potency (Es-2) | Potency (HeLa)

Cc1c[nH]c2ccccc12
inactive: Potency (W2) | outcome (CRL-7250) | max response (HEK293) 2.22% | outcome (HaCat [1]) | max response (KB-3-1) 8.35% | outcome (NIH3T3 [2]) | outcome (HACAT [4]) | Potency (MCC-13) | Potency (MKL-2) | outcome (NIH3T3 [3]) | Potency (UISO) | Potency (C33A) | Potency (CAOV3) | Potency (CASKI) | Potency (Es-2) | Potency (HeLa)

O=C(O)CCc1nc2ccccc2[nH]1
inactive: max response (CRL-7250) -5.04% | max response (HEK293) -3.96% | max response (HaCat [1]) -3% | max response (KB-3-1) -8.67% | max response (NIH3T3 [2]) -8.19% | Potency (MCC-13) | Potency (MCC-26) | Potency (MKL-1) | Potency (MKL-2) | Potency (UISO) | Potency (WaGa) | Potency (C33A) | Potency (CAOV3) | Potency (CASKI) | Potency (Es-2) | Potency (HeLa)

Cc1cc(C)cc(OCC2CNC(=O)O2)c1 (stereo not given)
inactive: max response (CRL-7250) 2.93% | max response (HEK293) 3.06% | max response (HaCat [1]) -13.4% | max response (KB-3-1) 2.21% | max response (NIH3T3 [2]) 0.518% | Potency (MCC-13) | Potency (MCC-26) | Potency (MKL-1) | Potency (MKL-2) | Potency (UISO) | Potency (WaGa) | Potency (C33A) | Potency (CAOV3) | Potency (CASKI) | Potency (Es-2) | Potency (HeLa)

C[N+]12CCC(CC1)C(OC(=O)C(O)(c1ccccc1)c1ccccc1)C2 (stereo not given)
inactive: max response (CRL-7250) 3.27% | max response (HEK293) -6.95% | max response (HaCat [1]) -16.2% | max response (KB-3-1) 1.71% | max response (NIH3T3 [2]) 0.982% | Potency (MCC-13) | Potency (MCC-26) | Potency (MKL-1) | Potency (MKL-2) | Potency (UISO) | Potency (WaGa) | Potency (C33A) | Potency (CAOV3) | Potency (CASKI) | Potency (Es-2) | Potency (HeLa)

CN(C)C(=O)Nc1ccc(Cl)c(Cl)c1
inactive: max response (CRL-7250) 2.46% | max response (HEK293) 3.61% | max response (HaCat [1]) -27.1% | max response (KB-3-1) -25.2% | max response (NIH3T3 [2]) -5.25% | Potency (MCC-13) | Potency (MCC-26) | Potency (MKL-1) | Potency (MKL-2) | Potency (UISO) | Potency (WaGa) | Potency (C33A) | Potency (CAOV3) | Potency (CASKI) | Potency (Es-2) | Potency (HeLa)

CC(=O)Nc1ccc(S(=O)(=O)Nc2ccc([N+](=O)[O-])cc2)cc1
inactive: Potency (W2) | max response (CRL-7250) -4.42% | max response (HEK293) -4.06% | outcome (HaCat [1]) | max response (KB-3-1) 15% | max response (NIH3T3 [2]) 3.15% | outcome (HACAT [4]) | Potency (MCC-13) | Potency (MCC-26) | Potency (MKL-1) | Potency (MKL-2) | Potency (UISO) | Potency (C33A) | Potency (CASKI) | Potency (Es-2) | Potency (HeLa)
